Experimental findings from PubChem BioAssay AID1851 (National Center for Advancing Translational Sciences (NCATS), 2009) are described below.

Values joined by “and” are separate entries in the source; they are usually repeats but may differ in a detail not shown here. Identical values can stand only once. About 5,800 (36%) of roughly 16,000 compounds were called active. About 23% were inconclusive and are not listed. Calls come from the whole dose curve; as a rule, active = well fitted curve in the direction sought with a large enough effect; inconclusive = small, poorly fitted or top-dose-only effect, or effect the other way; inactive = no such curve, though single readings can be large or run the other way. This is one part of the list. More than one record can exist for a structure, and the calls need not agree.
% is set by controls: 0 for no effect and ±100 for the full control effect.

In this assay the target is Cytochrome P450 2C19 (Homo sapiens) (UniProt P33261). Description: Cytochrome panel assay with activity outcomes. To be noted: recombinant CYP, pro-luciferin dealkylation, luminescence, p450-cyp2c19; series mostly up to 57.1 µM; activity, negative = inhibition: at the top concentration.
Sequence of Cytochrome P450 2C19 (Homo sapiens) (P33261 whole entry, looked up): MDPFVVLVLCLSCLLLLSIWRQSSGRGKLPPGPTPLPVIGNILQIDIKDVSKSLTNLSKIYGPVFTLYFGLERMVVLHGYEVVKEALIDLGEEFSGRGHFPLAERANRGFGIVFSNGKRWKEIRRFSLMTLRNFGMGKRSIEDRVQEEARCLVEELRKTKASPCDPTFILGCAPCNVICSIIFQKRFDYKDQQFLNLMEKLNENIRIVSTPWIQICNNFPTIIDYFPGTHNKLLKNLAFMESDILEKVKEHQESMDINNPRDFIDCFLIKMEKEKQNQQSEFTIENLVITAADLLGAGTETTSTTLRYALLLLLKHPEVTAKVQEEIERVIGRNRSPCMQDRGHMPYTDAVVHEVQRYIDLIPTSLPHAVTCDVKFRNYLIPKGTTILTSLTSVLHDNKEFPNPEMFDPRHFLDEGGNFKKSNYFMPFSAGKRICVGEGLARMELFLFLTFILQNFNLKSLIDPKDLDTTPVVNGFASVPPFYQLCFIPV
One may read the AC50 as the concentration giving half of the maximal activity seen. Regarding `CCCCC1(CCCC)C(=O)NC(=Nc2cccc(C)c2)NC1=O`, the AC50 is 2.24 µM (active). As for `O=C(OC1CCN(CCCl)CC1)C(c1ccccc1)c1ccccc1`, the “activity, negative = inhibition” value was -33.4% (inactive). In the case of `N[C@@H](Cn1cc(I)c(=O)[nH]c1=O)C(=O)O`, the “activity, negative = inhibition” value was 9.16% (inactive). As for `Cc1o[nH]c(=O)c1C[C@H](N)C(=O)O`, the AC50 entry was “inactive and 2.51 µM (active)”. For the compound `NC(N)=NS(=O)(=O)c1ccc(N)cc1`, the “activity, negative = inhibition” value is -11.9% [at 25.6 µM] (inactive). Take `NCCSC(c1ccccc1)c1ccccc1`: the AC50 was 1.26 µM (active).

Regarding `CN(C)c1ccc(NC(=O)CN2C(=O)CN=C(c3ccccc3)c3ccccc32)cc1`, the AC50 is 2.24 µM (active). As for `NCCc1ccc(S(=O)(=O)F)cc1`, the “activity, negative = inhibition” value is -34% (inactive).

Regarding `C[C@H]1CC[C@@]2(NC1)O[C@@H]1C[C@@H]3[C@@H]4CC=C5C[C@@H](O)CC[C@]5(C)[C@@H]4CC[C@]3(C)[C@H]1[C@@H]2C`, the activity, negative = inhibition is 15.9% [at 11.4 µM] (inactive). On to `C[C@@H]1O[C@@H](O[C@H]2C[C@@H](O)[C@@]3(CO)[C@H]4[C@H](O)C[C@]5(C)[C@@H](C6=CC(=O)OC6)CC[C@]5(O)[C@H]4CC[C@@]3(O)C2)[C@@H](O)[C@H](O)[C@H]1O`, for which the “activity, negative = inhibition” value was 30.3% [at 11.4 µM] (inactive).

As for `CC[C@@](O)(C(=O)O)c1cc2n(c(=O)c1CO)Cc1cc3ccccc3nc1-2`, the activity, negative = inhibition is 16.3% [at 11.4 µM] (inactive).

For `C[N+]1(C)[C@@H]2CC[C@H]1CC(OC(=O)c1c[nH]c3ccccc13)C2` (some centres undefined), the “activity, negative = inhibition” value is 19.7% (inactive). Turning to `CCN1C[C@@]2(COC)CC[C@H](O)[C@@]34[C@@H]2C[C@@H]([C@@H]13)[C@]1(O)C[C@@H](OC)C2C[C@H]4[C@H]1[C@H]2OC(C)=O`, the “activity, negative = inhibition” value was -2.58% [at 25.6 µM] (inactive). For `CCOC(=O)C1Cc2c([nH]c3ccccc23)CN1` (centres undefined), the AC50 is 1.58 µM (active). In the case of `Cc1ccc(S(=O)(=O)N[C@@H](CCCCN)C(=O)CCl)cc1`, the “activity, negative = inhibition” value is -18.9% (inactive). As for `COC[C@H]1OC(=O)c2coc3c2[C@@]1(C)C1=C(C3=O)[C@H]2CCC(=O)[C@@]2(C)C[C@H]1OC(C)=O`, the “activity, negative = inhibition” value was -4.95% (inactive).

Take `CNC(=O)Oc1ccc2c(c1)[C@@]1(C)CCN(C)[C@@H]1N2C`: the activity, negative = inhibition was 33.5% [at 25.6 µM] (inactive). `CN1CCC2(CC1)CCN(C(=O)Oc1ccccc1)CC2`: the “activity, negative = inhibition” value is -2.06% (inactive). Consider `CN1C(=O)c2ccccc2Sc2ccc(C(=O)N3CCC4(CC3)OCCO4)cc21`, for which the “activity, negative = inhibition” value is -9.78% (inactive). Consider `CC(C)C(=O)CP(=O)(O)O`, for which the activity, negative = inhibition was 8.85% [at 11.4 µM] (inactive). Same read-out and setting: for `CC(C)CN1CCCC2(CCN(C(=O)c3ccncc3)CC2)C1` the value was -18.7% (inactive); for `C=C1[C@@H]2CC[C@H]3[C@@]4(C)C[C@@H](O[C@@H]5O[C@H](CO)[C@H](OS(=O)(=O)O)[C@@H](OS(=O)(=O)O)[C@@H]5OC(=O)CC(C)C)C[C@@H](C(=O)O)[C@H]4CC[C@@]3(C2)[C@H]1O`, 24.2% [at 25.6 µM] (inactive); for `CCCN1CCC[C@@H]2Cc3nc(N)ncc3C[C@H]21`, 10.2% (inactive). Turning to `c1ccc(CCN2CCOCC2)nc1`, the activity, negative = inhibition was 1.5% [at 11.4 µM] (inactive). Take `Cc1nc2ccccc2c(=O)n1-n1cnnc1`: the “activity, negative = inhibition” value was -6.22% (inactive). `O=c1cc(-c2ccc(O)cc2)oc2c([C@H]3O[C@@H](CO)[C@@H](O)[C@@H](O)[C@@H]3O)c(O)cc(O)c12`: the activity, negative = inhibition is 7.98% [at 25.6 µM] (inactive). Turning to `O=C(O)[C@@H]1C[C@H]1[C@@H](NP(=O)(c1ccccc1)c1ccccc1)c1ccccc1`, the “activity, negative = inhibition” value was -13.7% (inactive). Turning to `COC(=O)N1CCC2(CCN(CC(C)C)CC2)CC1`, the “activity, negative = inhibition” value is -27.3% (inactive). For the compound `O[C@@H]1[C@@H]2c3cc4c(cc3CN3CCC(=C[C@@H]1O)[C@H]23)OCO4`, the “activity, negative = inhibition” value was 10.7% [at 25.6 µM] (inactive). The same measure, in the same setting: for `C=CCn1c(O)c(C(C)=NCCCN2CCOCC2)c(=O)[nH]c1=O` the value was 4.51% (inactive). Regarding `C[N+](C)(C)CCCCCC[N+](C)(C)C`, the “activity, negative = inhibition” value was 29.6% (inactive). For the compound `CN(C)CCOC(=O)COc1ccc(Cl)cc1`, the “activity, negative = inhibition” value is 30.2% (inactive). As to `O=C(c1cc(-c2ccccc2)nc2ccccc12)N1CCC2(CC1)OCCO2`, the AC50 is 10 µM (active).

As for `CN(C)CCN(C)CCc1ccc(Cl)c(Cl)c1`, the AC50 was 10 µM (active). Consider `O=C1C=CC(=O)c2c1ccc1c2ccc2ccccc21`, for which the AC50 is 1.58 µM (active). As to `CCCCN1C(=O)C(C2c3ccccc3C(=O)N2Cc2ccccc2)C(=O)NC1=S` (centres undefined), the AC50 is 25.1 µM (active). With `CNCCc1ccc(O)c(O)c1`, the “activity, negative = inhibition” value is -24.1% (inactive).

Turning to `CN(C)C=C1C(=O)N(C2CCCCC2)C(=O)N(C2CCCCC2)C1=O`, the AC50 was 20 µM (active). For the compound `c1ccc2c(c1)[I+]c1ccccc1-2`, the AC50 is 501 nM (active) and 63.1 nM (active). Turning to `CC(=O)N1CC[N+](C)(C)CC1`, the “activity, negative = inhibition” value is -17.8% (inactive).

Take `CCc1cc2c(nc1CC)CCN(CC/C(C)=N/OC)C2`: the “activity, negative = inhibition” value is 6.29% [at 11.4 µM] (inactive). Take `C/C(=C\c1ccc(N(C)C)cc1)[N+](=O)[O-]`: the AC50 was 14.1 µM (active). In the case of `NC[C@@H](O)CSP(=O)(O)O`, the activity, negative = inhibition was 8.63% [at 11.4 µM] (inactive). On to `C[C@@H]1CC[C@@H]2N(C1)C[C@H]1[C@@](O)([C@H](O)C[C@]3(O)[C@H]4CC[C@H]5[C@]6(O)O[C@]4(C[C@]13O)[C@@]5(C)CC[C@@H]6O)[C@@]2(C)O`, for which the “activity, negative = inhibition” value was 1.59% [at 11.4 µM] (inactive).
